Drawing on PubChem BioAssay, this text covers composite z-score and z-score for 5 compounds.

Assay [1] deals with Plasmodium falciparum Sir2 (PF13_0152, Sir2A). The assay can be described thus: pfSir2 binders on small-molecule microarrays, primary screen, biochemical, small-molecule microarray, 635 nm fluorescence (AID 1098).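 Further: score merges spot fluorescence intensity with its signal-to-noise ratio.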 The conditions noted are these: small-molecule microarray binding, fluorescence 635 nm; higher = more signal.
The nature of assay [2]: small-molecule microarray binders of probe aDKK1, primary screen, biochemical, biotinylated probe, 635/667 nm fluorescence (AID 1099).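 Further: score merges 667nm spot fluorescence with signal to noise across triplicate slides.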 The conditions noted are these: higher = more signal.
A short description of assay [3]: small-molecule microarray binders of probe aCHRDL2, primary screen, biochemical, biotinylated probe, 635/667 nm fluorescence (AID 1100). The conditions noted are these: higher = more signal.
The nature of assay [4]: splicing luciferase reporter signal modulators, primary screen, spliceosome inhibition project, cell-based, HEK293, splice +/- reporter (AID 1101).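 Further: HEK293 cells carrying a splicing-competent luciferase reporter gene; test concentration not given here.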 The conditions noted are these: luminescence, 24 h, higher = more signal, called active from +8 up or from −8 down. (In general: A reporter such as luciferase makes a cellular process visible.)
The target in assay [5] is Fibroblast growth factor 10 (Homo sapiens) (UniProt O15520). As to the kind of experiment: FGF10 binders on small-molecule microarrays, primary screen, biochemical, small-molecule microarray, 635 nm fluorescence (AID 1102). The conditions noted are these: FGF10 binding, fluorescence 635 nm, higher = more signal.
Fibroblast growth factor 10 (Homo sapiens), sequence (O15520 whole entry, looked up): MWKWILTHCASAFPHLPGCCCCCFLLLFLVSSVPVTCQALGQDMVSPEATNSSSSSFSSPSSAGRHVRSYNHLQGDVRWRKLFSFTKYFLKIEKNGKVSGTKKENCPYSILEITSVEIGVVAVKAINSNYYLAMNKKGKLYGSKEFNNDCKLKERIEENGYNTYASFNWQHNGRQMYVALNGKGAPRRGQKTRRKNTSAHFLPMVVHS
In assay [6] the test system is glycogen synthase kinase-3 (GSK3A per assay name; protocol says GSK3B). The assay can be described thus: GSK3 binders on small-molecule microarrays, primary screen, biochemical, small-molecule microarray, 635 nm fluorescence, GSK3A (AID 1103). Further: the record names both GSK3A and GSK3B. The conditions noted are these: small-molecule microarray binding, fluorescence 635 nm; higher = more signal.
The target in assay [7] is Epidermal growth factor receptor (Homo sapiens) (UniProt P00533). As to the kind of experiment: EGFR binders on small-molecule microarrays, primary screen, biochemical, small-molecule microarray, 635 nm fluorescence (AID 1104).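 Further: score merges 667 nm emission intensity with spot signal to noise over triplicate slides.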 The conditions noted are these: EGFR binding, higher = more signal.
Epidermal growth factor receptor (Homo sapiens), sequence (P00533 whole entry, looked up): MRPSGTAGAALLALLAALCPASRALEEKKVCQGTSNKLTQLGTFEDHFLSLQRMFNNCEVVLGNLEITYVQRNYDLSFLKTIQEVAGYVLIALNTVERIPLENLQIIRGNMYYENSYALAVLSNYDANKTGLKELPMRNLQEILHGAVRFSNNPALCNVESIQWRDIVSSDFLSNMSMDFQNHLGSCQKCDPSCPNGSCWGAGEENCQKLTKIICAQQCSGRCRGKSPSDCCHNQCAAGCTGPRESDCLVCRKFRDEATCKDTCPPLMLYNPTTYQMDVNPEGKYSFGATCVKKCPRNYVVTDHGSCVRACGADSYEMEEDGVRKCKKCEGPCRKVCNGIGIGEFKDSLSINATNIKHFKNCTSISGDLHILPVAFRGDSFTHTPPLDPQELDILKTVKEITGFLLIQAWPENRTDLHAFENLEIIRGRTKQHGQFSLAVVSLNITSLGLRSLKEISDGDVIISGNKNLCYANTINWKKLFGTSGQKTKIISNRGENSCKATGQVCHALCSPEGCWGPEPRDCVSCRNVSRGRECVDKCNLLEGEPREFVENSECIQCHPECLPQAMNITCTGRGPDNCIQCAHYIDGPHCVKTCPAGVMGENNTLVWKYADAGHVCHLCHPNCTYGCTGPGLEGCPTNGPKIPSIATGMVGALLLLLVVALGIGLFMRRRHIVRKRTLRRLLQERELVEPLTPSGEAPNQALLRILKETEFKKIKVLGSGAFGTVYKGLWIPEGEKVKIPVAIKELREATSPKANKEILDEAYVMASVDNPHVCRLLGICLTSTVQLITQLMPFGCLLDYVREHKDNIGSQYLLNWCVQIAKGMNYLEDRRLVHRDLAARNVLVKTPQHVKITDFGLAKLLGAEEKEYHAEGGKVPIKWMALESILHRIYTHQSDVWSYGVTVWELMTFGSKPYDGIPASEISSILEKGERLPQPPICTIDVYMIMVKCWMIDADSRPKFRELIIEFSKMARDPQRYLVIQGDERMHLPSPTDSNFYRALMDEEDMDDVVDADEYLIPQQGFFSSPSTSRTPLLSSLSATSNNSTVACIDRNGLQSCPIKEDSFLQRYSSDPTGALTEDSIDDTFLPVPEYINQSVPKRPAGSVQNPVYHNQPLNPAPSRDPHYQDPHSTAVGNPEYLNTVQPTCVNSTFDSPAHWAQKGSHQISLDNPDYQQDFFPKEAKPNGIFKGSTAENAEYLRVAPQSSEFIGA
The target in assay [8] is Follistatin-related protein 3 (Homo sapiens) (UniProt O95633). As to the kind of experiment: FSTL3 binders on small-molecule microarrays, primary screen, biochemical, small-molecule microarray, 635 nm fluorescence (AID 1105).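 Further: score merges emission near 667 nm and signal to noise per printed spot across three slides.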 The conditions noted are these: FSTL3 binding, higher = more signal.
Follistatin-related protein 3 (Homo sapiens), sequence (O95633 whole entry, looked up): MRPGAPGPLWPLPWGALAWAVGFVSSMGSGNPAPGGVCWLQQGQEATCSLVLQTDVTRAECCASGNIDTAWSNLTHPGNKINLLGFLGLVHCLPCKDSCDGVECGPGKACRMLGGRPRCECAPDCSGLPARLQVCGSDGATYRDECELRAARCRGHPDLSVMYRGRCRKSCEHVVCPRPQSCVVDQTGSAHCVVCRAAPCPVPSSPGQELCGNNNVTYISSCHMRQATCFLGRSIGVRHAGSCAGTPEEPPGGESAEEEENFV
Assay [9] concerns the target Dickkopf-related protein 1 (Homo sapiens) (UniProt O94907). The assay can be described thus: DKK1 binders on small-molecule microarrays, primary screen, biochemical, small-molecule microarray, 635 nm fluorescence scan (AID 1106).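 Further: score merges emission near 667 nm with signal to noise over three replicate slides.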 The conditions noted are these: DKK1 binding, higher = more signal.
For assay [10], the system named is Inhibin beta A chain (activin A). The assay can be described thus: INHBA (activin A) binders on microarrays, primary screen, biochemical, small-molecule microarray, 635 nm fluorescence scan (AID 1107).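 Further: mouse activin A protein probed at 4.33 µg/mL on printed slides; score merges bound-protein fluorescence near 667 nm with spot signal-to-noise.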 The conditions noted are these: small-molecule microarray binding, higher = more signal.
Assay [11] relates to Human papillomavirus type 1a protein E7 (residues 44-93). As to the kind of experiment: HPV1a E7 fragment binders on microarrays, primary screen, biochemical, small-molecule microarray, residues 44-93, 635 nm fluorescence (AID 1108).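 Further: E7 fragment applied at 1 µg/mL in TBST for 1 h at 4 C; score combines spot fluorescence with its signal to noise ratio.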 The conditions noted are these: small-molecule microarray binding, fluorescence 635 nm; higher = more signal.
Assay [12] in a line: modulators of HCV replicon luciferase signal, primary screen, HCV replication inhibitor project, Huh7 cells, luciferase reporter (AID 1109).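 Further: huh7 hepatoma cells harbouring a luciferase neomycin HCV replicon reporter; luciferase luminescence as measure of HCV replicon replication; test concentration not given here.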 The conditions noted are these: 48 h, higher = more signal. On the technique in general: A replicon is a self-replicating genome or part of one, used to study replication in cells.
The target in assay [13] is Left-right determination factor 2 (Homo sapiens) (UniProt O00292). As to the kind of experiment: LEFTY2 binders on small-molecule microarrays, primary screen, biochemical, small-molecule microarray, 635 nm fluorescence scan (AID 1110). The conditions noted are these: LEFTY2 binding, higher = more signal.
Left-right determination factor 2 (Homo sapiens), sequence (O00292 whole entry, looked up): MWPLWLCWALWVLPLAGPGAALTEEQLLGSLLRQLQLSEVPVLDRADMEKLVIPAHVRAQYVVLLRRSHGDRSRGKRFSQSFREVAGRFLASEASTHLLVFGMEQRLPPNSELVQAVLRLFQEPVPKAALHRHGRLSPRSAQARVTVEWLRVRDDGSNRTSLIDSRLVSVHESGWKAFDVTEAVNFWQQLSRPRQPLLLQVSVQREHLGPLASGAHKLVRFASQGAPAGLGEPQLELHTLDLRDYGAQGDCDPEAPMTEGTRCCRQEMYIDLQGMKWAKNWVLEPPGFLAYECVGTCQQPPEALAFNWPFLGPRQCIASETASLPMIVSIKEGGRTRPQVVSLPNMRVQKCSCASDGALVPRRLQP
The target in assay [14] is Calmodulin-1 (Homo sapiens) (UniProt P0DP23). As to the kind of experiment: CALM1 binders on microarrays, EGTA buffer, profiling panel, biochemical, small-molecule microarray, Cy5-labelled CALM1 (AID 1111).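 Further: labelled calmodulin applied in Tris saline Tween buffer holding calcium plus EGTA and DTT.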 The conditions noted are these: Cy5-CALM1 binding fluorescence, higher = more signal.
For assay [15] the target is unchanged. As to the kind of experiment: calcium-bound CALM1 binders on microarrays, profiling panel, artefact control for SMM control-protein annotation, biochemical, small-molecule microarray, Cy5-labelled CALM1, plus calcium (AID 1112).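 Further: score merges spot fluorescence with signal to noise from triplicate slides.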 The conditions noted are these: Cy5-CALM1 binding fluorescence, higher = more signal.
Assay [16] can be described thus: small-molecule microarray binders of probe aWnt5a, primary screen, biochemical, biotinylated probe, 635/667 nm fluorescence (AID 1113).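 Further: score merges 667 nm fluorescence intensity with signal-to-noise per printed feature.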 The conditions noted are these: higher = more signal.
The nature of assay [17]: small-molecule microarray binders of probe aShh, primary screen, biochemical, biotinylated probe, 635/667 nm fluorescence (AID 1114).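 Further: probe is biotin-labelled aShh protein from a stem cell growth factor screen; measures binding of labelled protein to compounds printed on the slide; score merges feature fluorescence at 667 nm with signal-to-noise.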 The conditions noted are these: higher = more signal.
The nature of assay [18]: small-molecule microarray binders of probe aNog, primary screen, biochemical, biotinylated probe, 635/667 nm fluorescence (AID 1115).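 Further: probe is biotinylated aNog protein used at 0.15 µg/mL for 1 h at 4 C; z-score combines 667 nm fluorescence of each spot with its signal to noise.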 The conditions noted are these: higher = more signal.
The target in assay [19] is Torsin-1A-interacting protein 1 (Homo sapiens) (UniProt Q5JTV8). The assay can be described thus: LAP1 binders from COS7 cell lysate, primary screen, small-molecule microarray, 635/667 nm fluorescence (AID 1116). The conditions noted are these: COS7-hLAP1 lysate binding, 635 nm fluorescence, higher = more signal.
Torsin-1A-interacting protein 1 (Homo sapiens), sequence (Q5JTV8 whole entry, looked up): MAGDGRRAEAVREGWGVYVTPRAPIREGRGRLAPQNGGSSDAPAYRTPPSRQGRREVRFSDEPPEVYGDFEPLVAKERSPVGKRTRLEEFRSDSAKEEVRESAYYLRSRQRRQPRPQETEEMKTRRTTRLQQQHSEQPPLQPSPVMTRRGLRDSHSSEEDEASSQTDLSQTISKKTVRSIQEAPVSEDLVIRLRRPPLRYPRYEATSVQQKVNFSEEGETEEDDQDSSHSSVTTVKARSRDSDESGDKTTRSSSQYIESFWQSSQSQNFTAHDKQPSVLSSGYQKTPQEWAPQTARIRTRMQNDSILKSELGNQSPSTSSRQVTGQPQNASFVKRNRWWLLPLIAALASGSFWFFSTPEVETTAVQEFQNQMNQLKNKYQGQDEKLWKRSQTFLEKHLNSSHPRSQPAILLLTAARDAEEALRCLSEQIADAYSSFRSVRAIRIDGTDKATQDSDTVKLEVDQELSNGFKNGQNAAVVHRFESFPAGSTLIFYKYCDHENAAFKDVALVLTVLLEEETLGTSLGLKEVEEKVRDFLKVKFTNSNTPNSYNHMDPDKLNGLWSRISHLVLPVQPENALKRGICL
Assay [20] addresses Alpha-bungarotoxin (Bungarus multicinctus) (UniProt P60615). The assay can be described thus: alpha-bungarotoxin binders on microarray, profiling panel, artefact control for SMM control protein annotation, biochemical, small-molecule microarray, Alexa647 label, 635/667 nm fluorescence (AID 1117). The conditions noted are these: alpha-BTX-A647 binding fluorescence, higher = more signal.

The source made the active and inactive calls.

Alpha-bungarotoxin (Bungarus multicinctus), sequence (P60615 whole entry, looked up): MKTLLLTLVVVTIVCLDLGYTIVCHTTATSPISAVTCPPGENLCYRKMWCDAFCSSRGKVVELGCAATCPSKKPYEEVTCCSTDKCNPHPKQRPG
Dickkopf-related protein 1 (Homo sapiens), sequence (O94907 whole entry, looked up): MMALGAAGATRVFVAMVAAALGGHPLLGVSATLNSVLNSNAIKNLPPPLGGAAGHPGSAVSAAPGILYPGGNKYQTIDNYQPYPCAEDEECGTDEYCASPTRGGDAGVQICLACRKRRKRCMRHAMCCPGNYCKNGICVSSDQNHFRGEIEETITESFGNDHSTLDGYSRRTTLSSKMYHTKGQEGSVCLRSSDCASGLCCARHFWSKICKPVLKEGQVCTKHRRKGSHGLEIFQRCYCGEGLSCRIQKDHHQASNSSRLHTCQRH

For `COC(=O)[C@@]1(Cc2ccccc2)[C@H]2c3cc(C(=O)N4CCCC4)n(Cc4c(CO)[nH]cc(C)c4=O)c3C[C@H]2CN1C(=O)c1ccccc1`, the composite z-score in assay [1] was determined as 0.893; in assay [2], 0.896; in assay [3], 1.24; in assay [5], 0.303; in assay [6], 0.132; in assay [7], 0.113. Further, the composite z-score in assay [8] was 0.0713; in assay [9], -0.135; in [10], 1.27; in assay [11], -0.596; in assay [13], -0.169; in assay [14], 1.71. Moreover, the composite z-score in assay [15] was 0.893; in assay [16], 0.0775; in [17], -0.181; in [18] it was 1.28; in assay [19] it was 2.02; in [20], 0.546. Further, the z-score was 0.796 (inactive) in assay [4] and -0.783 in assay [12].

For `COc1ccc([Si](C)(C)[C@H]2[C@H](CCn3cc([C@H](O)c4ccccc4)nn3)O[C@@]3(C(=O)N(C)c4ccccc43)[C@@H]2C)cc1`, the composite z-score was 1.17 in assay [1]; -0.0149 in assay [2]; 0.376 in [3]; -0.133 in assay [5]; -0.621 in assay [6]; -0.55 in assay [7]. Besides, the composite z-score in [8] was -0.165; in [9] it was -0.529; in assay [10] it was 0.209; in assay [11], -0.455; in assay [13] it was -0.759; in assay [14], 0.418. In addition, the composite z-score in assay [15] was 0.947; in [16], -0.119; in assay [17], -0.0793; in assay [18], -0.266; in assay [19], -0.773; in [20], -0.909. Moreover, the results for the z-score in assay [4] and in assay [12] were 1.11 (inactive) and -2.37, respectively.

On to `CN1CCC(CCCO)=CC1c1cccs1` (stereo not given), for which the composite z-score in assay [1] was 0.238; in [2], -0.391; in assay [3], -0.141; in [5] it was -0.095; in assay [6] it was 0.0706; in assay [7] it was -0.185. For the same compound, the composite z-score in [8] is -0.61; in assay [9], 0.208; in assay [10], 0.233; in assay [11], -1.03; in [13], -0.0692; in [14], -0.949. Also, the composite z-score in [15] is -0.431; in assay [16] it was -0.176; in [17], -0.0474; in assay [18] it was -0.305; in assay [19] it was 0.427; in assay [20], -0.0493. Further, the z-score in assay [4] was 0.697 (inactive); in [12], -0.132.

In the case of `O=C1[C@@]23C=C(Br)[C@H](C[C@@H]2COC3)[C@]12CO2`, the composite z-score was -1.5 in [1]; -0.183 in [2]; -0.188 in [3]; -0.573 in assay [5]; -0.88 in assay [6]; -1.24 in assay [7]. Also, the composite z-score in assay [8] is -0.858; in [9], -0.297; in [10], 1.69; in assay [11] it was -2.09; in assay [13], -1.16; in assay [14] it was -1.01. The composite z-score in assay [15] was -1.25; in [16], 0.0388; in [17] it was -0.234; in assay [18], 0.0256; in [19], -0.0722; in assay [20], -1.5. In addition, the figures for the z-score in assay [4] and in assay [12] were 1.91 (inactive) and -1.96, respectively.

As for `O=C1OCCC=C[C@H]2OC34C=CCN(CCN5CCOCC5)C(=O)[C@H]3N(CCCCCO)C(=O)[C@@H]4C12` (stereo not given in full), the composite z-score is 1.44 in assay [1]; -0.235 in assay [2]; -0.111 in assay [3]; -0.35 in assay [5]; 0.454 in assay [6]; -0.509 in assay [7]. The composite z-score is -0.379 in assay [8]; -0.041 in assay [9]; -0.309 in assay [10]; 0.57 in [11]; -0.529 in assay [13]; 0.667 in [14]. Further, the composite z-score was -0.836 in [15]; -0.147 in [16]; -0.237 in assay [17]; -0.103 in [18]; 2.24 in [19]; 1.88 in [20]. The z-score in assay [4] was -0.78 (inactive); in assay [12], 0.305.
